Source: PubChem BioAssay (NCATS)
Records with an inconclusive call do not appear. Calls of active or inactive are those of the source. The call rests on the fitted dose curve; in most records, active means well fitted inhibition curve with a large enough effect; inconclusive means small, poorly fitted or top-dose-only effect; inactive means flat fitted curve, though single readings scatter.

The compounds below were run against Calcium and integrin-binding protein 1 (Homo sapiens) (UniProt Q99828) (assay: Primary qHTS for Identification of Calcium Integrin Binding Protein 1 (CIB1) Competitor (AID 1508620;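 further: GST tagged CIB1 binding a fluorescein labelled alphaIIb integrin peptide tracer; top concentration of the series differs between compounds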)). Details: CIB1-GST / FITC-alphaIIb peptide fluorescence polarization; series mostly up to 114 µM; activity change, negative = inhibition: at the top concentration.
Outline: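 CIB1-GST (1 uM final) and compound incubated 15 min at room temperature before adding FITC-alphaIIb peptide tracer (100 nM final). Competition for binding read by fluorescence polarization (ex 480, em 540) after another 15 min at room temperature.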
On the % scale 0 is the no-effect control and ±100 the full control effect.

Sequence of Calcium and integrin-binding protein 1 (Homo sapiens) (Q99828 whole entry, looked up): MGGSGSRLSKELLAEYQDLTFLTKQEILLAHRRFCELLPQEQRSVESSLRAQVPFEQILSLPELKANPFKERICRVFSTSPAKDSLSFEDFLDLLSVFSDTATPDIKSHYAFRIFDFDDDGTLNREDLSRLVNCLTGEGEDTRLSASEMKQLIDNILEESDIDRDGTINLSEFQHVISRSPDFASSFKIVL

SMILES	activity change, negative = inhibition
C=C1C(=O)O[C@@H]2[C@H]1CC[C@H](C)[C@]1(CCC(=O)O1)C2(C)O (some centres undefined)	-5.76% (inactive)
C/C=C\NC(=O)C1NC(=O)C(CC(N)=O)NC(=O)C(NC(=O)C(=O)C(C)CC)Cc2ccc(O)c(c2)-c2cccc3c2NC(=O)C3(O)C1O (centres undefined)	0.181% [at 30.2 µM] (inactive)
C[C@H](Nc1cc2c(-c3ccc4c(c3)OCO4)noc2cn1)c1ccccc1	0.248% (inactive)
Cc1ccc(C(C)C)c(O[C@@H]2O[C@H](CO)[C@@H](O)[C@H](O)[C@H]2O)c1	2.21% [at 57.7 µM] (inactive)
COc1ccccc1OCCN1CC(COc2cccc3[nH]c4ccccc4c23)OCC1=O (centres undefined)	-5.72% (inactive)
C=C1C(=O)O[C@@H]2C[C@]3(C)[C@@H](CCC(C)O)[C@@H]3C[C@H]12 (some centres undefined)	1.63% (inactive)
CC(=O)OC1CC(C)(C(=O)O)CC2C3=CC(=O)C4C5(C)CCC(OC6OC(C(=O)O)C(O)C(O)C6OC6OC(C(=O)O)C(O)C(O)C6O)C(C)(C)C5CCC4(C)C3(C)CCC12C (centres undefined)	0.64% [at 30.2 µM] (inactive)
C[C@@H]1O[C@@H](O[C@H]2CC[C@@]3(C)C(CC[C@]4(C)C3CC=C3[C@@H]5CC(C)(C)CC[C@]5(C(=O)O[C@@H]5O[C@H](CO)[C@@H](O)[C@H](O)[C@H]5O)CC[C@]34C)[C@]2(C)CO)[C@H](O)[C@H](O[C@@H]2O[C@H](CO)[C@@H](O)[C@H](O)[C@H]2O)[C@H]1O (some centres undefined)	1.16% [at 30.2 µM] (inactive)
CC12CCC3C1C(c1c(cc(O)c(C(=O)c4ccccc4)c1O)O2)C3(C)C (centres undefined)	-1.33% [at 57.7 µM] (inactive)
C/C(=C/C=C\C=C\Cc1cnco1)[C@@H](O)C(C)(C)C(N)=O	5% (inactive)
Cc1nc2ccc(CN(C)c3ccc(C(=O)NC(CCC(=O)O)C(=O)O)s3)cc2c(=O)[nH]1 (centres undefined)	-7.9% (inactive)
CN(C)Cc1ccc(-c2cnn3c(-c4cccc(NC(=O)c5cccc(C(F)(F)F)c5)c4)ccnc23)cc1	-13.7% (inactive)
NC(=O)c1cnc(N[C@@H]2CCCC[C@@H]2N)nc1Nc1cccc(-n2nccn2)c1	1.49% [at 57.7 µM] (inactive)
CCC(C)C(=O)OC1C(C)C2(O)C(C=C(CO)CC3(O)C(=O)C(C)=CC32)C2C(C)(C)C12OC(=O)C(C)C (centres undefined)	-2.69% [at 57.7 µM] (inactive)
COc1cc2ncnc(Nc3ccc(F)c(Cl)c3)c2cc1O	-4% (inactive)
CC(C)C[C@@H]1NC(=O)[C@@H](Cc2ccccc2)NC(=O)C(CCCCCC(=O)C2CO2)NC(=O)[C@@H]2CCCCN2C1=O (some centres undefined)	-5.89% [at 57.7 µM] (inactive)
CC(CCC1(O)OC2CC3C4CC=C5CC(O[C@@H]6O[C@H](CO)[C@@H](O[C@@H]7O[C@@H](C)[C@H](O)[C@@H](O)[C@H]7O)[C@H](O)[C@H]6O[C@@H]6O[C@@H](C)[C@H](O)[C@@H](O)[C@H]6O)CCC5(C)C4CCC3(C)C2C1C)CO[C@@H]1O[C@H](CO)[C@@H](O)[C@H](O)[C@H]1O (some centres undefined)	1.08% [at 30.2 µM] (inactive)
CC(C)CCNC(=O)c1ccc2c(c1)nc(Nc1n[nH]c3ccc(-c4ccccc4OC(F)(F)F)cc13)n2C1CCC(O)CC1 (centres undefined)	-2.07% (inactive)
CC1=C(c2ccc(NC(=O)c3c(F)cccc3F)cc2)CN(c2nccs2)CC1	9.74% (inactive)
CC(=O)O[C@]1(C(C)=O)CC[C@H]2[C@@H]3CCC4=CC(=O)CCC4=C3[C@@H](c3ccc(N(C)C)cc3)C[C@@]21C	-4.5% (inactive)

SMILES	activity change, negative = inhibition
COc1c(F)cccc1C(=O)N1C[C@@H](C)CC[C@H]1CNc1ccc(Br)cn1	2.43% (inactive)
COc1ccc(CCc2nc3c(C)c(-c4c(C)noc4C)c(C)cc3n2CCN2CCOCC2)cc1	4.06% (inactive)
O=C(NNc1nc2cc(F)ccc2n2cccc12)c1cnccn1	-7.76% (inactive)
CC1(C)CC[C@]2(C(=O)O)[C@H](O)C[C@]3(C)C(=CCC4[C@@]5(C)CC[C@H](O[C@@H]6O[C@H](CO[C@@H]7OC[C@H](O)[C@H](O)[C@H]7O[C@@H]7OC[C@H](O)[C@H](O)[C@H]7O)[C@@H](O)[C@H](O)[C@H]6O)C(C)(C)C5CC[C@]43C)[C@@H]2C1 (some centres undefined)	-3.42% [at 30.2 µM] (inactive)
C=C(C)C(=O)OC1CC(CO)CCC/C(CO)=C/C2OC(=O)C(=C)C21 (centres undefined)	-7.86% [at 57.7 µM] (inactive)
COC1CC(O[C@H]2CC[C@]3(C)C4CC[C@@]5(C)C(=O)[C@]4(CC[C@@H]3C2)CC[C@@H]5C2=CC(=O)OC2)OC(C)C1OC1OC(COC2OC(CO)C(O)C(O)C2O)C(O)C(O)C1O (some centres undefined)	2.29% [at 30.2 µM] (inactive)
C=C(C(=O)O)[C@@H]1CC=C(CCC(C)=O)[C@@H](C)CC1	-5.39% (inactive)
CC1(C)C2CCC(CO[C@@H]3O[C@H](CO[C@@H]4OC[C@](O)(CO)[C@H]4O)[C@@H](O)[C@H](O)[C@H]3O)C1C2 (some centres undefined)	-0.0035% [at 57.7 µM] (inactive)
C/C(=C\Cc1c(O)c(Cl)c(C)c(C=O)c1O)CC/C=C(\C)[C@H]1CC(=O)C(C)(C)O1	-1.24% [at 57.7 µM] (inactive)
Cn1c(=O)c2c(ncn2Cc2ccc(C(C)(C)C)cc2)n(C)c1=O	-2.72% (inactive)
CNc1nc(Nc2ccc(C(=O)N3CCOCC3)cc2OC)nc2[nH]cc(Cl)c12	3.11% (inactive)
CC(=O)OC/C(=C/C(=O)O)CC[C@@H]1C(C=O)=CC[C@@H]2C(C)(C)CCC[C@@]12C	-2.47% [at 57.7 µM] (inactive)
Cc1cc(F)c(C(=O)Nc2cccc(-c3nncn3C(C)C)n2)cc1-n1cnc(C2CC2)c1	0.135% [at 57.7 µM] (inactive)
C=C(C)Cn1c(SCC(=O)c2cccs2)nc2sc3c(c2c1=O)CCCC3	2.06% (inactive)
C=C1CC[C@@H]2[C@](C)(CO)[C@H](O)CC[C@@]2(C)[C@@H]1CC(=O)C1=CCOC1=O	5.11% [at 57.7 µM] (inactive)
COc1cc(C(C)=O)c(OC)c2c1OC(C)(C)C=C2	-2.43% (inactive)
CCC(CC)C(=O)OC12C(OC(=O)C(C)C)C(C)C3(O)C(C=C(CO)CC4(O)C(=O)C(C)=CC43)C1C2(C)C (centres undefined)	3.19% [at 57.7 µM] (inactive)
C=C(C)C1=C[C@@]2(C)C(=CC1=O)CC[C@@H](O)[C@@H]2C	-3.03% (inactive)
CCn1c(=O)c(-c2ccc(Cl)cc2Cl)cc2cnc(Nc3ccc(N4CCNCC4)c(F)c3)nc21	0.0904% (inactive)
